Test results: ChEMBL document CHEMBL3988442, “University of Dundee, Small-Polar-MMV Screening Library” (2021)
Values joined by “and” are separate entries in the source; they are usually repeats but may differ in a detail not shown here. Equal values may be shown once. In all, about 38,000 compounds went through this assay and about 1,200 (3.2%) showed an effect of 50% or more. The median lay at about -58%. This excerpt belongs to a sample that is enriched for strong results.

System: Plasmodium falciparum
Experiment: Calibr Malaria Delayed Death Assay SOP
Format: functional, organism-based
Parameters: scale not given: in the data most compounds retested in dose-response had high values
Conditions: concentration 4.99e-06 (unit not given; other assays of the set use mol/L)

SMILES	Percent Effect	Percent Effect (4.99 µM)
CCCN1CCC(CNC(=O)C2(c3cccc(C)c3)CC2)C1 (stereo unspecified)	-64.24%	–
O=C(O)C(F)(F)F.O=C(O)C(F)(F)F.c1cncc(OC[C@]23COC[C@H]2CN(C2CCOCC2)C3)c1	-14.64%	–
O=C(O)C(F)(F)F.O=C(O)C(F)(F)F.c1cnc(N2CCCC3(CCN(CC4CC4)C3)C2)nc1 (stereo unspecified)	59.09%	–
CCNC(=O)c1c2c(N3CCN(C)CC3)ncnc2n2ccccc12	-74.14%	–
CC(NC(=O)C1CN(c2ncnc3c2nnn3C)C1)c1ccccc1 (stereo unspecified)	-135.3%	–
O=C(O)C(F)(F)F.O=C(O)C(F)(F)F.c1cc2nc(C3CCN(CC4CC4)CC3)nn2cc1N1CCCC1	-27.34%	–
Cc1cnc(NC(=O)C(C)Oc2ccc3c(c2)OCO3)s1 (stereo unspecified)	-125.5%	–
Cc1cc(C)cc(C2(C(=O)NCC3CCN(CC(F)(F)F)C3)CC2)c1 (stereo unspecified)	-75.87%	–
Cn1ncnc1CNC(=O)N(CCCO)C1CCc2ccccc21 (stereo unspecified)	-16.9%	–
Cc1cc(N(C)CC2COc3ccccc3O2)nc(N)n1 (stereo unspecified)	46.69%	–
O=C(O)C(F)(F)F.O=C(O)C(F)(F)F.c1cnc(N2CCC3(CCN(CC4CCOCC4)CC3)C2)nc1	-33.73%	–
CCOCCC(=O)N1CCN(CC(C)O)CC1 (stereo unspecified)	-101.9%	–
O=C(O)C(F)(F)F.O=C(O)C(F)(F)F.c1ccc(CN2CCC3(CC2)CCN(c2ccccn2)C3)nc1	-1.583%	–
Cc1noc(C)c1CN1CC[C@H]2OCC[C@@]2(C(=O)N2CCOCC2)C1.O=C(O)C(F)(F)F	-52.8%	–
COc1ccc(F)c(-c2cc(C)nc(N)n2)c1	-22.79%	–
Cc1ccc(N2CCC3(CCN(Cc4ccccn4)CC3)CC2)nn1	-24.83%	–
CS(=O)(=O)N1CCC2(CCN(C(=O)c3cccnc3)CC2)C1.O=C(O)C(F)(F)F	-35.24%	–
Cn1cc(N2CC3(CCN(Cc4cccnc4)CC3)OCC2=O)cn1.O=C(O)C(F)(F)F.O=C(O)C(F)(F)F	-71.74%	–
Cc1ccc(N(CCC#N)C(=O)CCc2cscn2)cc1C	-62.62%	–
CC(=O)c1cccc(-c2c[nH]c(C)n2)c1	-59.83%	–
O=C(O)C(F)(F)F.O=C(O)C(F)(F)F.O=C1N(Cc2cccnc2)CCC12CCCN(c1ncccn1)C2 (stereo unspecified)	-131.5%	–
O=C(O)C(F)(F)F.O=C(O)C(F)(F)F.O=C(O)C(F)(F)F.O=C(O)C(F)(F)F.c1ccc(CN2CCC3(CC2)CCN(Cc2cccnc2)C3)nc1	17.02%	–
CCCNCc1ncc(C)c(OC)c1C	-91.87%	–

SMILES	Percent Effect	Percent Effect (4.99 µM)
CC1(c2ccccc2)CCCN(Cc2cncn2C2CC2)C1 (stereo unspecified)	67%	–
CCN(Cc1cccc2c1OCO2)C(=O)NC1CC1	-37.14%	–
Cc1cc(C(=O)NCc2cccnc2N2CCCC(O)C2)c(C)o1 (stereo unspecified)	-87.63%	–
Cc1cc(NC(=O)CN2CCCCC2Cn2nc(C)nc2C)on1 (stereo unspecified)	-33.53%	–
O=S(=O)(NCC(O)c1ccc2c(c1)CCO2)c1ccccc1F (stereo unspecified)	-109.3%	–
Cc1ccc(C(=O)N2C[C@@H]3CCCO[C@@H]3[C@H](N(C)Cc3ccco3)C2)o1.O=C(O)C(F)(F)F	-32.67%	–
CN(C(=O)Nc1nncs1)C1CCN(c2ccccc2Cl)C1=O (stereo unspecified)	-21.66%	–
CC1(c2ccccc2)CCCN(C(=O)c2ccn3nnnc3c2)C1 (stereo unspecified)	-91.8%	–
CC(C)Cc1noc(C2CCCN(C(=O)CCc3cnn(C)c3)C2)n1 (stereo unspecified)	-27.67%	–
CC1(c2ccccc2)CCC(=O)N(CCN2CCOCC2)C1 (stereo unspecified)	-51.4%	–
Cc1cc2c(c(-c3c[nH]c(C)n3)c1)OC(CN)C2 (stereo unspecified)	79.27%	–
COc1cccc(CN(C)Cn2nc(C(C)(C)C)ccc2=O)c1	-38.19%	–
CC(=O)N1CCN(C(=O)NCCc2ccc(Cl)s2)CC1	-108.8%	–
COc1ncc(CN2CCC3(CCCN(CC4CCCCC4)C3)C2)cn1 (stereo unspecified)	-65.28%	–
O=S(=O)(c1ccc(F)cc1F)N1CCCCC1c1nnc2n1CCCC2 (stereo unspecified)	-68.7%	–
O=C(O)C(F)(F)F.c1cnc(N2CCCC3(CCN(CC4CCOC4)CC3)C2)nc1 (stereo unspecified)	55.15%	–
Cc1cccc(N2CCC3(CCN(Cc4ccccn4)CC3)CC2)n1.O=C(O)C(F)(F)F.O=C(O)C(F)(F)F	62.64%	–
CC1(c2ccccc2)CCCN(Cc2cncn2C2CCCC2)C1 (stereo unspecified)	90.6%	–
Cc1cc(N(C)CCCn2cccn2)nc(N)n1	23.74%	–
O=C(O)C(F)(F)F.O=C(O)C(F)(F)F.O=S(=O)(C1CC1)N1CCC2(CCCN(Cc3ccccn3)C2)C1 (stereo unspecified)	8.867%	–
CCC(=O)NC(c1ccc(C)cc1)c1cccc(S(C)(=O)=O)c1 (stereo unspecified)	-119.8%	–
CCCN1CCC(CNC(=O)C2(c3ccccc3)CCC2)C1 (stereo unspecified)	65.3%	–
Cc1cnc(N2C[C@H]3CCN(CC4CC4)C[C@@H]3C2)nc1.O=C(O)C(F)(F)F	37.51%	–

SMILES	Percent Effect	Percent Effect (4.99 µM)
COCCN1CCC(CNC(=O)C2(c3ccccc3)CCC2)C1 (stereo unspecified)	-3.533%	–
COc1ccccc1OCCN(C)c1cc(C)nc(N)n1	69.29%	–
CCc1nccn1C1CCCN(C(=O)c2cncn2-c2ccccc2)C1 (stereo unspecified)	–	-131.8% and -127.1%
O=C(O)C(F)(F)F.c1cnc(N2CCCC3(COCCN(CC4CC4)C3)C2)nc1 (stereo unspecified)	37.44%	–
O=C(O)C(F)(F)F.c1cnc(N2C[C@H]3CCN(CC4CC4)C[C@H]3C2)cn1	16.16%	–
CC(=O)N1CCN(C(=O)Nc2ccc(Cl)cc2)[C@H]2CS(=O)(=O)C[C@H]21	-18.79%	–
CS(=O)(=O)c1cncnc1C1CCCNC1.Cl (stereo unspecified)	-139%	–
O=C(O)C(F)(F)F.O=C(O)C(F)(F)F.c1cnc(N2CCC3(CCN(CC4CCCC4)CC3)C2)nc1	42.2%	–
O=C(O)C(F)(F)F.O=C(O)C(F)(F)F.c1ccc(CN2CCCC3(CCN(CC4CCCO4)CC3)C2)nc1 (stereo unspecified)	10.98%	–
CSCCC(=O)NCc1cc2n(n1)CCCN(C1CCCCC1)C2	-96.84%	–
COCCn1cncc1CN1CCCC(C)(c2ccccc2)C1 (stereo unspecified)	61.23%	–
O=C(CCc1ccco1)N1CCCN(Cc2cscn2)CC1	-137.4%	–
O=C(O)C(F)(F)F.O=C(O)C(F)(F)F.O=C(O)C(F)(F)F.c1ccc(CN2CCC3(CC2)CCN(Cc2cccs2)C3)nc1	53.66%	–
O=C(c1cccc(F)c1)N1CC[C@@H]2CN(c3ncccn3)CCO[C@@H]2C1	-63.21%	–
CN(CCc1ccccn1)C(=O)C(O)c1ccc(Br)cc1 (stereo unspecified)	-90%	–
Cc1cc2c(c(-c3cncc(C(=O)N4CCCC4)n3)c1)OC(CN)C2 (stereo unspecified)	3.853%	–
O=C(O)C(F)(F)F.c1cnc(N2CCC3(CN(CC4CCOC4)C3)C2)nc1 (stereo unspecified)	-18.8%	–
Cc1cnc(N2C[C@H]3CCN(CC4CC4)C[C@H]3C2)nc1.O=C(O)C(F)(F)F	63.65%	–
O=C(Cc1ccccc1)C1CCCN(Cc2cncn2C2CCCC2)C1 (stereo unspecified)	56.54%	–
CCN(CC)C(=O)CSc1nc2c(cnn2CCO)c(=O)[nH]1	-60.63%	–
Cc1nc(-c2cccc(C(=O)O)c2)c[nH]1	-344.9%	–
O=C(O)C(F)(F)F.c1cnc(N2CCC3(CCN(CC4CCOC4)CC3)C2)nc1 (stereo unspecified)	-17.94%	–
Cl.Cl.Cn1cnc2c(N3CCCC3)nc(C3CCNCC3)cc21	-34.14%	–

SMILES	Percent Effect	Percent Effect (4.99 µM)
CCN1CCC(CNC(=O)C2(c3ccc(F)cc3)CC2)C1 (stereo unspecified)	28.54%	–
O=C(O)C(F)(F)F.O=C(O)C(F)(F)F.c1cnc(N2CCOCC3(CCCN(CC4CCOCC4)C3)C2)nc1 (stereo unspecified)	-11.39%	–
Cc1nc(CC(=O)N2CCCC(n3ccnc3C(C)C)C2)cs1 (stereo unspecified)	-131%	–
O=C(O)C(F)(F)F.c1cnc(N2CCCC3(CCN(CC4CCC4)C3)C2)nc1 (stereo unspecified)	51.49%	–
CN(C)C(=O)CN1CCOCC2(CCN(c3ncc(F)cn3)CC2)C1.O=C(O)C(F)(F)F	-87.82%	–
O=C(Cn1nc(N2CCOCC2)ccc1=O)Nc1nccs1	-91.76%	–
Cc1ccc(-c2nc(CCNC(=O)C3CC(=O)N(C)C3)cs2)cc1 (stereo unspecified)	-66.89%	–
COc1cc(N2C[C@@H]3COC[C@@H](Cc4nc(C)no4)[C@@H]3C2)ncn1	-87.35%	–
O=C(C1CCCN(Cc2cccnc2)C1)N1CCc2sccc2C1 (stereo unspecified)	-120.1%	–
Cn1cnc2c(N3CCCC3)nc(C3CCN(CC4CC4)CC3)cc21.O=C(O)C(F)(F)F.O=C(O)C(F)(F)F	68.79%	–
COCCN1CCCC12CCN(Cc1cncn1C)CC2.O=C(O)C(F)(F)F.O=C(O)C(F)(F)F	-15.64%	–
Cn1cc(CN2CCC3(CCCN(Cc4ccccn4)C3)CC2)cn1	-52.6%	–
COC[C@@]12CCO[C@@H]1CCN(C(=O)Cc1cccc(F)c1)C2	-44.15%	–
O=C(C1CCCN(Cc2ccccc2)C1)N1CCc2sccc2C1 (stereo unspecified)	11.44%	–
CCN1CCO[C@@H]2CN(C(=O)NCc3ccccc3)CC[C@@H]2C1	-134.2%	–
O=S(=O)(C1CC1)N1CCC2(CCCN(Cc3ccccn3)C2)CC1	-27.08%	–
COc1cccc2ccn(CC(=O)NC(C)C)c12	-78.35%	–
O=C(CCCc1ccc(Cl)cc1)N1CCC(c2nnc[nH]2)CC1	-167.6%	–
COCCn1cncc1CN1CCC(C(C)=O)(c2ccccc2)CC1	-24.83%	–
COc1ccc(OCCN(C)CCCn2cnc3c(N)ncnc32)cc1	-97.62%	–
CCCN(CCn1c(=O)oc2ccccc21)CC1CC1	13.79%	–
COc1ccc(OCCN(C)c2cc(C)nc(N)n2)cc1	62.66%	–
